Inconclusive results are not listed. Entries that show only a call come without a potency. Activity calls are given as the source filed them. The call rests on the fitted dose curve; in most records, active means well fitted activation curve with a large enough effect; inconclusive means small, poorly fitted or top-dose-only effect; inactive means no such curve, though single readings can be large or run the other way.
Assay: qHTS assay for re-activators of p53 using a Luc reporter: Hit Validation with no p53 Expressed
Conditions: p53-null cells, luciferase reporter counter-screen; series mostly up to 46.1 µM
In short: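 Counter-screen of primary hits in a cell line not transfected with p53, in Opti-MEM with 10% FBS; compounds at several concentrations (10 mM stock, 1:5; top 46.1 µM in well), 24 h at 37 deg C, 5% CO2. Luminescence read after 10 min with Amplite reagent.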

Row | SMILES | Potency
1 | Clc1ccc(Nc2nc(-c3cccs3)cs2)nc1 | inactive
2 | C/C(=N/NC(=O)c1ccc2c(c1)OCO2)c1ccc(NC(=O)C(F)(F)F)cc1 | inactive
3 | O=C(/C=C/c1ccc([N+](=O)[O-])s1)N1CCCCC1 | inactive
4 | CN1CCN(c2ncnc3c2cnn3-c2ccc(Cl)cc2)CC1 | inactive
5 | C=CCn1c(P(C)(=O)O)nc2ccccc21 | inactive
6 | Oc1c(CN2CCOCC2)cc(COCc2ccccc2)c2cccnc12 | inactive
7 | Cc1cc(C(c2nnnn2Cc2ccccc2)N2CCOCC2)c(C)n1-c1ccc2c(c1)OCO2 (stereo not given) | inactive
8 | Cc1ccc2oc(-c3ccc(C)c(NC(=S)NC(=O)c4cccs4)c3)nc2c1 | inactive
9 | O=C(CCS(=O)(=O)c1ccccc1)Nc1nc2c(s1)CCCC2 | inactive
10 | CN(Cc1ccccc1)C(=O)CNC(=O)Cn1cnc2ccccc2c1=O | inactive
11 | CCC(=O)Nc1cccc(NC(=S)NC(=O)c2ccc(Cl)cc2)c1 | inactive
12 | Cc1ccc(S(=O)(=O)NCCOc2nc(N(C)C)nc(N3CCOCC3)n2)cc1 | inactive
13 | Cc1cc(C)cc(NC(=O)c2sc3nc(C)cc(C)c3c2N)c1 | inactive
14 | c1ccc(Oc2cc(-n3cncn3)ncn2)cc1 | inactive
15 | CCc1ccc(C(=O)Nc2nc3ccccc3[nH]2)cc1 | inactive
16 | c1cnc2c(OCc3nc4ccccc4[nH]3)cccc2c1 | inactive
17 | COc1ccc2c(c1)CCC/C2=N\NC(=O)c1ccoc1C | inactive
18 | CS(=O)(=O)c1ccc2nc(NC(=O)c3ccco3)sc2c1 | inactive
19 | O=C(Nc1ccc2c(c1)CCC2)c1ccccc1F | inactive
20 | Cn1c(=N)n(CC(=O)c2ccc(Cl)c(Cl)c2)c2ccccc21 | inactive

Reference: PubChem BioAssay AID624331 (National Center for Advancing Translational Sciences (NCATS), 2012)
